# According to PubChem BioAssay (NCATS):
# A number with no mark means an inactive call. Calls follow the shape of the dose curve; as a rule, active = well fitted activation curve with a large enough effect; inconclusive = small, poorly fitted or top-dose-only effect, or effect the other way; inactive = flat fitted curve, though single readings scatter.
# Assay: Cellular Toxicity (caspase-3) Renal Proximal Tubule (AID 667);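 also: cells exposed to compound for 16 hours at 37 °C before detection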
# Settings: renal proximal tubule cells, primary cells freshly taken from rat, solvent-only wells 0%, staurosporine 100%; series mostly up to 91.7 µM; caspase-3 activation: at the top concentration
# Description: NIH Chemical Genomics Center [NCGC]
# NIH Molecular Libraries Screening Centers Network [MLSCN]
# National Institutes of Environmental Health Sciences [NIEHS]
# National Toxicology Program [NTP]
# We have developed a 1536-well cell-based assay for quantitative high throughput screening (qHTS) against a number of cell lines to determine in vitro caspase 3/7 activity of small molecules. This particular assay uses the primary kidney proximal tubule cells freshly isolated from rat.
# NCGC Assay Protocol Summary:
# The Caspase-Glo 3/7 assay (Promega) is a homogeneous method to measure caspase-3 and caspase-7 activities in cultured cells. The quantitation of caspase 3/7 activity is based on the cleavage of a peptide-aminoluciferin substrate. After caspase cleaves the substrate the free aminoluciferin is liberated and serves as the substrate of luciferase, which generates the light. The luminescent signal is proportional to the amount of caspase 3/7 activity present.
# Using the Caspase-Glo 3/7 assay, the amount of caspase 3/7 activity was measured in the rat kidney proximal tubule cells with complete culture medium following compound treatment for 16 hours. The assay was performed in opaque white 1536-well plates. In the screen, staurosporine and doxorubicin were used as positive controls. Library compounds were measured for their ability to cause the activation of caspase 3/7 in the cell line, as reflected by an increase in luminescence signal, in a concentration-dependent manner. Data were normalized to the controls for basal activity (DMSO only) and 100% stimulation (10 uM staurosporine). AC50 values were determined from concentration-response data modeled with the standard Hill equation.
# qHTS protocol for caspase 3/7 assay in rat kidney proximal tubule cells
# [Step] [Parameter] [Value] [Description]
# 1. Reagent; 5 uL; 1000 rat kidney proximal tubule cells/well
# 2. Time; 5 hr; 37 °C incubation
# 4. Controls; 23 nL; doxorubicin 7 pM to 100 uM & staurosporine 1.4 pM to 20 uM
# 5. Time; 16 hr; 37 °C incubation
# 6. Reagent; 5 uL; Caspase-Glo 3/7 reagent
# 7. Time; 1 hr; Room Temperature
# 8. Detection; Luminescence; Viewlux plate reader
# Keywords: caspase 3/7, apoptosis, rat kidney proximal tubule cells, luminescence, NTPHTS, NTPHTS_NCGC, NIEHS, EPA, DSSTox, MLSMR, MLSCN, NIH Roadmap, qHTS, NCGC
row,SMILES,caspase-3 activation [%]
1,COc1ccc(C(=O)c2ccccc2)c(O)c1,-5.07
2,CCCN(CCC)S(=O)(=O)c1ccc(C(=O)O)cc1,-8.16
3,C/C=C/c1ccc(O)c(OC)c1,5.48
4,C=C[C@H]1CN2CC[C@H]1C[C@@H]2[C@@H](O)c1ccnc2ccc(OC)cc12,2.55
5,CCOc1ccc(NC(C)=O)cc1,4.14
6,COc1ccc(C(Cl)=C(c2ccc(OC)cc2)c2ccc(OC)cc2)cc1,7.65
7,NCCNc1cccc2ccccc12,-1.16
8,NC(=O)c1ccccc1O,-6.97
9,OC[C@H]1O[C@@H]2O[C@H]3[C@H](O)[C@@H](O)[C@@H](O[C@H]4[C@H](O)[C@@H](O)[C@@H](O[C@H]5[C@H](O)[C@@H](O)[C@@H](O[C@H]6[C@H](O)[C@@H](O)[C@@H](O[C@H]7[C@H](O)[C@@H](O)[C@@H](O[C@H]8[C@H](O)[C@@H](O)[C@@H](O[C@H]1[C@H](O)[C@H]2O)O[C@@H]8CO)O[C@@H]7CO)O[C@@H]6CO)O[C@@H]5CO)O[C@@H]4CO)O[C@@H]3CO,-2.69
10,CCOc1ccccc1C(N)=O,4.57
11,COc1cc([C@H]2Oc3cc([C@H]4Oc5cc(O)cc(O)c5C(=O)[C@@H]4O)ccc3O[C@@H]2CO)ccc1O,2.5
12,Oc1c(Cl)cc(Cl)c(Cl)c1Cc1c(O)c(Cl)cc(Cl)c1Cl,-2.35
13,O=C(O)c1ccc(S(=O)(=O)N(Cl)Cl)cc1,7.53
14,CCCCC(CC)COC(=O)c1ccc(N(C)C)cc1 (stereo not given),-0.746
15,Oc1ccc(Cl)cc1Cc1cc(Cl)ccc1O,28
